Source: PubChem BioAssay AID1159607 (Small Molecule Screening Facility, UW Madison, 2016)
Several values for one entry are separate records, joined by “and”; a condition that tells them apart may be missing. Equal values may be shown once. The whole screen tested about 70,000 compounds, of which about 400 (0.57%) were called active. No stated cut-off is given here; in the data, active means FP signal below about 40; inactive means the rest. The full list was thinned out, with actives kept by preference.

Test system: RMI core complex (RMI1/RMI2) binding to FANCM MM2 peptide, human
Experiment: disruptors of RMI1/RMI2 association with MM2 peptide – biochemical, fluorescence polarization, human, primary screen (AID 1159607)
Details: RMI core complex with F-MM2 peptide, at 33 µM, active compounds read low

FP signal (polarization), active:
COc1ccc(OC)c(-c2cc3ccc(O)c(CN4CCN(C)CC4)c3oc2=O)c1 37
N#CC(C#N)=C1SCN(c2cccc(Cl)c2)CS1 -20
COc1ccc(Cl)c2sc(NNC(=O)c3ccc(S(=O)(=O)N4CCc5ccccc5C4)cc3)nc12 11
Cc1ccc(C(C)C)c(OCCCn2c3ccccc3c3nc4ccccc4nc32)c1 27
COc1ccc(-c2cc(-c3cccs3)nc3sc(C(N)=O)c(N)c23)cc1 33

FP signal (polarization), inactive:
CN1C(=O)c2ccc(NC(=O)c3ccn(C)n3)cc2C1=O 71
O=C(CSc1nnc(CNC(=O)c2ccc(F)cc2)o1)Nc1ccc2c(c1)OCO2 57
Cc1c(NC(=S)Nc2ccc3c(c2)OCO3)c(=O)n(-c2ccccc2)n1C 59
COc1cc(-c2noc(-c3cc(-c4ccccc4)n[nH]3)n2)cc(OC)c1OC 95
NNC(=O)c1cccnc1N 51
O=C(Cn1nc(-c2ccc(F)cc2)c2sc(N3CCCC3)nc2c1=O)Nc1ccc(F)cc1F 92
CCc1ccccc1NC(=O)C(=O)NCCCN1CCOC(c2ccccc2)C1 (stereo unspecified) 72
CCCC(=O)Nc1cc(-c2cn3nc(OC)ccc3n2)ccc1OC 70
COc1ccccc1CCNC(=O)CSc1nnc2ccc(-c3cccnc3)nn12 55
CC(C)c1c(O)ccc2c1CCC1[C@@](C)(CO)CCC[C@]21C (stereo partly specified) 58
C=CCn1c(SCC(=O)c2ccc3c(c2)OCO3)nc2scc(-c3ccco3)c2c1=O 120
C=CCn1c(SCC(=O)Nc2nsc(-c3ccccc3)n2)nc2scc(-c3ccco3)c2c1=O 98
CSc1cccc(NC(=O)C(=O)NCCN2CCN(c3ccccc3F)CC2)c1 87
COc1ccc2oc(-c3csc(NC(=O)C4COc5ccccc5O4)n3)cc2c1 (stereo unspecified) 66
Cc1ccc(S(=O)(=O)NCCCCCC(=O)Nc2ccncc2)cc1 56
CC(=O)c1ccc(NC(=O)CSc2nc(C(F)(F)F)cc(=O)[nH]2)cc1 54
COc1ccc(CC(=O)Nc2ccc(SCC(=O)N3CCCC3)nn2)cc1OC 61
C(=N/NC1=NCCN1Cc1ccccc1)/c1ccc2c(c1)OCO2 51 and 48
CC(C)CCN1C(=O)C(C)(C)COc2ccc(NC(=O)Cc3ccc(F)cc3)cc21 77
Cc1ccc(-c2nc(N3CCOCC3)sc2-c2ccc([N+](=O)[O-])cc2)cc1 74
C=CCN(CC=C)S(=O)(=O)c1ccc(C(=O)Nc2nc(-c3ccc4ccccc4c3)cs2)cc1 86
O=C(/C=C/c1cccs1)Nc1nnc(-c2cc3ccccc3o2)o1 56
O=C(NCCN1CCN(c2ccc(F)cc2)CC1)C(=O)NC1CC1 62
COc1ccc(-c2cc(C(F)(F)F)n3nc(C(=O)Nc4cc5c(cc4[N+](=O)[O-])OCCO5)cc3n2)cc1 37
COc1ccc(-c2noc(Cn3cnc4c(nnn4Cc4cccc(F)c4)c3=O)n2)cc1 76
Nc1cc(-c2ccccc2)no1 63
Cn1nc(-c2cccc(NC(=O)c3ccccc3C(F)(F)F)c2)ccc1=O 56
O=C(NCCc1ccccc1)NCC(c1ccsc1)N1CCOCC1 (stereo unspecified) 64
O=C1CCc2cc(S(=O)(=O)NCc3ccco3)cc3c2N1CCC3 54
O=S(=O)(c1cccnc1)N1CCN(c2ccc(-c3cccs3)nn2)CC1 69
Cc1cc(NC(=O)/C=C/c2ccccc2)n(C(C)C)n1 67
Cc1cccn2c(=O)c(/C=C3\SC(=S)N(C)C3=O)c(NCc3ccc4c(c3)OCO4)nc12 42
O=c1c2scc(-c3ccccc3)c2ncn1Cc1ccccc1 64
O=C(CN1C(=O)c2ccccc2C1=O)Nc1nnc(-c2ccco2)o1 63
COc1ccc(CCS(=O)(=O)Nc2ccc3c(c2)N(C)C(=O)C(C)(C)CO3)cc1 67
CCC(CC)C(=O)Nc1nnc(SCc2cc(=O)c(OC(=O)c3ccc(S(=O)(=O)N(CC)CC)cc3)co2)s1 53
Clc1ccc(-c2csc(-c3ccncc3)n2)cc1 51
Cc1ccc2nc(N(CCN(C)C)C(=O)c3ccc(S(=O)(=O)N4CCCCCC4)cc3)sc2c1 90
O=C(CSc1nnc2ccc(-c3cccs3)nn12)NCCc1ccccc1 54
COc1ccc(-c2cc(=O)n(CC(=O)N3CCN(c4ccccc4OC)CC3)cn2)cc1 65
COc1ccc(S(=O)(=O)NNC(=O)CSCc2nc(-c3ccc(Cl)cc3)cs2)cc1 78 and 65
COc1ccc(Oc2cccc(Cl)c2CNC(=O)c2ccccc2N)cc1 60
CCSc1cccc(C(=O)Nc2ccc3nc(C)sc3c2)c1 80
Cc1nc2sc(C)c(C)n2c(=O)c1NC(=O)c1c(F)cccc1Cl 66
O=C(NCCC1=CCCCC1)C(=O)NCC(c1ccco1)N1CCOCC1 (stereo unspecified) 57
CCc1nnc(C2CCN(S(C)(=O)=O)CC2)s1 60
CCOC(=O)N1CCN(C(=O)COc2coc(CN3CCc4ccccc43)cc2=O)CC1 57
CCOC(=O)c1sc(NC(=O)c2ccc(-c3ccccc3)cc2)nc1-c1ccccc1 57
Cc1cc(-c2nnc(NC(=O)Cc3ccc(F)cc3)o2)n(C)n1 70
Cn1c(SCC(=O)NCc2ccc(F)cc2)nc2cc(-c3ccccc3)sc2c1=O 104
CCn1cc(NC(=O)N2CCc3ccccc32)c2ccccc21 53
N/C(CS(=O)(=O)c1ccc(Cl)cc1)=N/O 56
CCOC(=O)N1CCc2c(sc(NC(=O)c3ccccc3I)c2C#N)C1 63
O=C(Cn1c2c(c(=O)n(C3CCCCC3)c1=O)CCC2)Nc1ccc2c(c1)OCCO2 58
CSc1ccc2nc(NC(=O)c3ccc(S(=O)(=O)N4CCc5ccccc5C4)cc3)sc2c1 70
COc1ccc(-c2nnc(NC(=O)c3cc(Cl)sc3Cl)o2)c(OC)c1 62
CC1=NN(c2ccccc2)C(=O)C1=Cc1c(C)[nH]n(-c2ccccc2)c1=O 53
Nc1c(C(=O)c2cccc(Br)c2)sc2nc3c(c(-c4cccs4)c12)CCCC3 -15
O=C(c1cccc(C(F)(F)F)c1)N1CCC(c2nnc(C3CC3)s2)CC1 61
O=C(NCC1CCN(Cc2cccs2)CC1)c1ccco1 72
O=C(CCn1cncn1)N1CCN(C(=O)N2CCOCC2)CC1 63
Cc1cc(C)c2nc(N(CCn3cccn3)C(=O)c3cc4ccccc4o3)sc2c1 66
COCCN1CCCc2ccc(NS(=O)(=O)c3ccc(C)c(Cl)c3)cc21 78
C=CCn1c(SCCC(=O)Nc2scc(-c3ccc(Cl)cc3)c2C(=O)OCC)nc2sc3c(c2c1=O)CCC(C)C3 (stereo unspecified) 84
O=C(Cc1csc(Nc2ccccc2)n1)NCc1ccccc1Cl 63
COc1ccccc1CCNC(=O)Cc1csc(Nc2ccc(F)cc2)n1 65
Cc1nc2c(=S)[nH]nc(-c3ccccc3)c2s1 68
Cc1ccc2c(c1)N(C(=O)Cn1nc3ccc(S(=O)(=O)C(C)(C)C)nn3c1=O)CCO2 64
CCOC(=O)c1oc2ccccc2c1NC(=O)c1cccc(N2C(=O)CCC2=O)c1 74
N#CC(c1ccccc1)N1CCSCC1 (stereo unspecified) 56
Nc1cc(=O)[nH]c(SCC(=O)Nc2ccc(S(N)(=O)=O)cc2)n1 61
O=C(CSc1nc2ccc(Br)cc2c2nc3ccccc3n12)NCC1CCCO1 (stereo unspecified) 57
Cc1ccc(C(=O)CSc2nnc3ccc4ccccc4n23)cc1C 75
Cc1cccc(NC(=O)Nc2ccc(Nc3ccc(-n4cccn4)nn3)cc2)c1C 85
CCOC(=O)c1nn(-c2ccccc2C)c(=O)cc1NCCC(c1ccccc1)c1ccccc1 54
O=C(CC1CCCCN1S(=O)(=O)c1ccc(F)cc1)NCc1ccc2c(c1)OCO2 (stereo unspecified) 68
CCCC(=O)Oc1c(Cl)cc(N(C(=O)CCC)S(=O)(=O)c2ccc(C)cc2)cc1Cl 50
Cc1nc2c(=O)n(Cc3cccc(F)c3)nc(-c3ccco3)c2s1 62
Cc1ccc2nc(NC(=O)CSc3nnc4ccc(-c5ccccn5)nn34)sc2c1 69
Cc1[nH]c(=O)[nH]c(=O)c1CCC(=O)Nc1ccc(F)c(Cl)c1 60
Nc1ccc2c(c1)N(C(=O)c1ccccc1)CCC2 68
Cc1noc(NS(=O)(=O)c2ccc(N/C=C(\C#N)c3nc4ccccc4n3C)cc2)c1C 68
OCc1cnc(SCc2ccc(Cl)c(Cl)c2)n1Cc1ccc(F)cc1 67
CN(C)C(C#N)c1cccc(Cl)c1Cl (stereo unspecified) 69
CCOc1ccc(S(=O)(=O)Nc2ccc3c(c2)CN(C(=O)C2CC2)CC3)cc1F 66
COc1cn(CC(=O)Nc2ccc(C)cc2C)c(CSc2nnnn2C)cc1=O 52
CC(=O)SCC(=O)Nc1sccc1C#N 66
CCOC(=O)c1ccc(NC(=O)CSc2nnc(NC(=O)COc3ccc(Cl)cc3Cl)s2)cc1 62
Cc1ccc(NC(=O)C(=O)Nc2cc(F)ccc2F)cc1N1CCCC1=O 54
Cc1ccc(C)c(NC(=O)CCS(=O)(=O)c2ccccc2)c1 70
C=CCc1cccc2cc(C(=O)Nc3cc(OC)c(Cl)cc3OC)c(=O)oc12 60
